Each structure is given as a SMILES string. The panel holds about 83,000 compounds, 20% with a hit somewhere; the sample as a whole holds those more often.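 Activity criterion: percent growth below 10, measured after cells in 96-well plates were exposed to a single compound concentration for 48 hours.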 Values without a mark were called inactive. The source made the active and inactive calls.

Some test systems named below: EKVX NSCLC; SN12C renal; UO-31 renal; TK-10 renal; ACHN renal; CAKI-1 renal; A498 renal; CCRF-CEM leukemia; MOLT-4 leukemia.
Assay in all cases: NCI-60 one-dose screen, 48 h (100 = growth as untreated, 0 = no growth, -100 = all killed)
Details in all cases: 10 µM unless noted

In the case of `CN1CCN(Cc2ccc(NC(=O)c3cncc(C#Cc4cnc(N)c5ccncc45)c3)cc2C(F)(F)F)CC1`, the growth was 13.9% with EKVX NSCLC; 6.05% (active) in the assay on SN12C renal; 3.59% (active) in the assay on UO-31 renal; 48.6% in the assay on TK-10 renal; 2.28% (active) in the assay with ACHN renal; 4.48% (active) with CAKI-1 renal. Further, the growth in the assay with A498 renal is -22.7% (active); in the assay on CCRF-CEM leukemia it was 14.2%; in the assay with MOLT-4 leukemia it was 16.6%.

`COc1cccc(-c2cc3c(O)cc(C#N)cc3[nH]2)c1`: the growth with EKVX NSCLC was 77.8%; in the assay with SN12C renal, 66.1%; in the assay on UO-31 renal, 106%; in the assay with TK-10 renal, 97.9%; with ACHN renal, 87.6%; in the assay on CAKI-1 renal, 88.4%. Besides, the growth is 71.7% in the assay on A498 renal and 81.8% with MOLT-4 leukemia.

Turning to `O=c1[nH]c2ccc(Br)cc2c2c1C(c1ccc(Cl)cc1)c1c(ncn3nc(-c4ccco4)nc13)O2` (configuration not stated), the growth with EKVX NSCLC was 48.8%; in the assay with SN12C renal, 74.3%; in the assay with UO-31 renal, 35%; in the assay with TK-10 renal, 110%; in the assay on ACHN renal it was 65.4%; in the assay on CAKI-1 renal, 46.3%. Besides, the growth in the assay on A498 renal was 59.6%; in the assay on CCRF-CEM leukemia, 73.9%; in the assay on MOLT-4 leukemia, 88.1%.

`Cc1ccc(S(=O)(=O)n2cc(C(=O)C(=O)Nc3ccncc3)c3ccccc32)cc1`: the growth in the assay on EKVX NSCLC was 55.8%; in the assay with SN12C renal, 39.8%; in the assay with UO-31 renal, 43.1%; in the assay with TK-10 renal, 87.9%; with ACHN renal, 52.3%; with CAKI-1 renal, 42.1%. Also, the values for the growth with A498 renal and with MOLT-4 leukemia were 74.1% and 50.7%, respectively.

For the molecule `O=[N+]([O-])c1cc(Cl)c2[nH]c3c(Cl)cc([N+](=O)[O-])cc3c2c1`, the growth in the assay on EKVX NSCLC was -10.2% (active); in the assay with SN12C renal, 2.7% (active); in the assay with UO-31 renal, -13.9% (active); in the assay with TK-10 renal, -23.1% (active); in the assay on ACHN renal, -10.3% (active); in the assay on CAKI-1 renal, -34.1% (active). Moreover, the figures for the growth in the assay on A498 renal, in the assay with CCRF-CEM leukemia and with MOLT-4 leukemia were -26.6% (active), -39.9% (active) and -41.8% (active), respectively.

For the molecule `CN(CCCCCl)P(=O)(OCc1ccc([N+](=O)[O-])o1)C(F)(F)C[C@H](NC(=O)CNC(=O)c1ccc(N=[N+]=[N-])cc1)C(=O)NCCc1ccc(O)cc1` (some centres not stated), the growth with EKVX NSCLC was 102%; in the assay on SN12C renal it was 95.2%; in the assay on UO-31 renal it was 84.7%; in the assay with TK-10 renal, 121%; with ACHN renal it was 106%; in the assay on CAKI-1 renal, 105%. The growth was 104% in the assay on A498 renal and 74.7% with MOLT-4 leukemia.

Take `COc1cc(/C=C/C(=O)/C=C/c2cc(OC)c3c(c2)OCO3)cc2c1OCO2`: the growth in the assay on EKVX NSCLC was 95.9%; with SN12C renal, 85.4%; in the assay on UO-31 renal it was 88.1%; in the assay on TK-10 renal, 136%; in the assay on ACHN renal it was 102%; in the assay on CAKI-1 renal it was 92.6%. Moreover, the growth in the assay with A498 renal was 117%; in the assay on MOLT-4 leukemia, 91.2%.

Consider `O=S(=O)(c1ccc(OCCO)cc1)c1ccc(OCCO)cc1`, for which the growth in the assay on EKVX NSCLC is 108%; in the assay on SN12C renal, 106%; with UO-31 renal, 80.6%; in the assay on TK-10 renal, 94.6%; with ACHN renal, 102%; with CAKI-1 renal it was 98.9%. For the same molecule, the growth with A498 renal is 107%; in the assay on CCRF-CEM leukemia, -21.9% (active); in the assay with MOLT-4 leukemia, 83.2%.

For `O=C(Nc1ccncc1)C(=O)c1cn(S(=O)(=O)c2ccccc2F)c2ccccc12`, the growth in the assay on EKVX NSCLC is 49.2%; in the assay on SN12C renal, 33.8%; in the assay with UO-31 renal, 52.9%; in the assay on TK-10 renal, 101%; in the assay on ACHN renal it was 56.8%; in the assay on CAKI-1 renal, 35.6%. In addition, the growth was 49.7% in the assay with A498 renal and 39.1% with MOLT-4 leukemia.

Regarding `COc1ccc(-c2c(N)n[nH]c2-c2cc(OC)c(OC)c(OC)c2)cc1`, the growth with EKVX NSCLC is 48%; with SN12C renal, 38.5%; in the assay with UO-31 renal, 27.3%; in the assay on TK-10 renal, 59.8%; in the assay on ACHN renal, 40%; in the assay with CAKI-1 renal, 57%. Further, the results for the growth with A498 renal and in the assay on MOLT-4 leukemia were -3.53% (active) and 25.4%, respectively.

In the case of `O=C(Nc1ccc2c(c1)OCO2)C(=O)c1c[nH]c2cc(F)ccc12`, the growth with EKVX NSCLC was 72.4%; in the assay with SN12C renal, 79.5%; in the assay on UO-31 renal it was 71.2%; in the assay with TK-10 renal, 72.7%; in the assay with ACHN renal it was 44.9%; in the assay on CAKI-1 renal it was 32.7%. Moreover, the growth in the assay on A498 renal was 55%; in the assay on MOLT-4 leukemia, 63.1%.

In the case of `COc1ccc(C2=C(c3cc(OC)c(OC)c(OC)c3)C(=O)CC2)cc1`, the growth with EKVX NSCLC is 40%; in the assay on SN12C renal, 26.4%; with UO-31 renal, 46.2%; in the assay on TK-10 renal it was 60.6%; in the assay with ACHN renal it was 37.8%; in the assay with CAKI-1 renal, 53.5%. In addition, the growth is -4.31% (active) in the assay with A498 renal and 17.4% in the assay on MOLT-4 leukemia.

In the case of `O=C(Nc1ccc2c(c1)OCCO2)C(=O)c1c[nH]c2ccccc12`, the growth is 52.9% in the assay with EKVX NSCLC; 42.4% in the assay on SN12C renal; 50.9% with UO-31 renal; 75.1% in the assay with TK-10 renal; 57.4% in the assay with ACHN renal; 49.7% in the assay on CAKI-1 renal. Moreover, the growth with A498 renal was 26.3%; in the assay on MOLT-4 leukemia, 16.8%.

`O=C([O][Sn]([O]C(=O)c1ccccn1)([c]1ccccc1)[c]1ccccc1)c1ccccn1`: the growth is 92.2% in the assay on EKVX NSCLC; 91.3% with SN12C renal; 82.4% in the assay on UO-31 renal; 30.1% in the assay on TK-10 renal; 100% in the assay with ACHN renal; 76.5% in the assay with CAKI-1 renal. Besides, the growth with A498 renal was 101%; in the assay with CCRF-CEM leukemia, 18.1%; in the assay with MOLT-4 leukemia it was 88.3%.

The values above are taken from PubChem BioAssay (NCI).
